Reference: PubChem BioAssay (NCI)
About 83,000 compounds went through this panel and 20% of them were active in at least one assay; those are over-represented in the sample as a whole.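 Single-concentration screen, 48 h exposure, 96-well plates. Endpoint: percent growth. Below 10 = active.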 Unmarked numbers belong to inactive results. Activity calls are given as the source filed them.

System: HL-60(TB) leukemia
Assay: NCI-60 one-dose screen, 48 h (100 = growth as untreated, 0 = no growth, -100 = all killed)
Conditions: 10 µM unless noted

Row | SMILES | growth
1 | COc1ccc(-n2nc(C)c3c(Nc4ccc(NC(=O)Nc5ccc(Cl)c(C(F)(F)F)c5)cc4)ncnc32)cc1 | -9.54% (active)
2 | COc1ccc(N2C(=O)/C(=C/C(Cl)=C/c3ccc([N+](=O)[O-])cc3)SC2=S)cc1 | -14% (active)
3 | Cc1nc2cc(-n3c(-c4ccc(F)cc4)nc4ccccc4c3=O)ccc2n1Cc1ccccc1 | 57.7%
4 | Brc1cccc(-c2cc(-c3ccc4nccnc4c3)[nH]n2)c1 | 14.9% [25 µM]
5 | CO[C@H]1C[C@@H]2CC[C@@H](C)[C@@](O)(O2)C(=O)C(=O)N2CCCC[C@H]2C(=O)O[C@H]([C@H](C)C[C@@H]2CC[C@@H](OCCO)[C@H](OC)C2)CC(=O)[C@H](C)/C=C(\C)[C@@H](O)[C@H](OC)C(=O)[C@H](C)C[C@H](C)\C=C/C=C/C=C/1C | 75.7%
6 | O=C(/C=C/c1cccnc1)c1ccccc1 | 89.8%
7 | C=C1C(=O)O[C@H]2[C@H]1CC/C(COC(=O)CCCCC(=O)OC/C1=C/CC[C@@]3(C)O[C@H]3[C@H]3OC(=O)C(=C)[C@@H]3CC1)=C\CC[C@@]1(C)O[C@@H]21 | 2.37% (active)
8 | CCN1C(=O)N(CC)C2C1NN=c1s/c(=C\c3ccco3)c(=O)n12 (stereo not given) | -20.3% (active)
9 | COc1cc2cc(Oc3ccc(NC(=O)Nc4cc(C(F)(F)F)cc(C(F)(F)F)c4)cc3)c(C)nc2cc1OCCN1CCCCC1 | -2.13% (active)
10 | COc1ccc(-c2nc3c(c(-c4ccc(Cl)cc4)nn3-c3ccccc3)c(-c3ccc(O)cc3)c2C#N)cc1 | 22.7%
11 | COc1cc(/C(C)=C(\c2ccc(Cl)cc2)c2ccc(OCCN3CCCC3)cc2)ccc1F | 38.4%
12 | O=C1NC2(Nc3ccccc31)C(=O)Nc1c(Cl)cc(Cl)cc12 (stereo not given) | 106%
13 | C/C=C/c1cc2c(c(=O)o1)C(=O)[C@@H](O)[C@H](C)O2 | -22% (active)
14 | Cc1cc(NS(=O)(=O)c2ccc(NC(=O)COc3ccc(-c4cc5ccccc5[nH]4)cc3)cc2)no1 | 7.86% (active)
15 | O=[N+]([O-])c1ccc(CO)cc1 | 96.7%
16 | O=C1C(=O)c2ccccc2C(O)=C1CCCc1ccc(C2CCCCC2)cc1 | 30.6%
17 | C=C1C(=O)O[C@H]2[C@H]1CC/C(C=Nc1c(N)cc(F)cc1Br)=C\CC[C@@]1(C)O[C@@H]21 | 37.1%
18 | S=C(Cc1ccccc1)N1CCN(c2ccccc2Cl)CC1 | 92.1%
19 | COc1ccc2nc(C)cc(Sc3nc4ccccc4s3)c2c1 | 6.64% (active)
20 | CCOC(=O)C(=Cc1ccc(C#N)cc1)C(=O)OCC | -33.2% (active)

Row | SMILES | growth
21 | COc1ccc(C2CC(c3ccc(Nc4ccnc5cc(Cl)ccc45)cc3)=NN2C=O)cc1 (stereo not given) | -42.6% (active)
22 | Nc1nc(SCc2ccccc2)c2ncn(C3CCCC3)c2n1 | 75.2%
23 | COc1ccc(-c2cc(-c3ccccc3)nc(NCCNc3ccnc4cc(Cl)ccc34)n2)cc1 | -58.7% (active)
24 | CCCC(C)c1ccc(OCCCCCCN2CCNCC2)cc1 (stereo not given) | -44.9% (active)
25 | O=C1/C(=C\c2cccc3nccnc23)SC(=S)N1CCc1ccc(O)cc1 | 79.5%
26 | CN(C)c1ccc(O)c2c1CC1CC3C(N(C)C)C(=O)C(C(N)=O)=C(O)C3(O)C(=O)C1=C2O (stereo not given) | 51.3%
27 | O=C(Nc1ccc(-n2cc(-c3ccncc3)c(-c3ccc(Cl)c(O)c3)n2)cc1)c1cc(Cl)cc(Cl)c1 | 8.45% (active)
28 | C=C(C)[C@@H]1CC[C@]2(C(=O)N3CCN(CC)CC3)CC[C@]3(C)[C@H](CC[C@@H]4[C@@](C)(CCC(=O)N5CCN(CC)CC5)[C@H](C(=C)C)CC[C@]43C)[C@@H]12 | 30.4%
29 | Cc1ccc2nc(-c3ccc(C(=O)N/N=C/c4ccc([N+](=O)[O-])cc4)cc3)[nH]c2c1 | 103%
30 | CCCCCCCCCCCCOc1ccccc1C=O | 89.9%
31 | CC(C)N(CCNc1nc(C(Cl)(Cl)Cl)nc2cc(Cl)ccc12)C(C)C | -0.349% (active)
32 | CC(=O)Nc1c(Cl)cc2c(c1Cl)Cc1cc([N+](=O)[O-])ccc1-2 | 96.3%
33 | CNC(=O)c1cc(Oc2cccc3nc(Nc4ccc(Oc5ccccc5)cc4)ccc23)ccn1 | 87.1%
34 | O=C(NC(=S)Nc1ccccn1)c1ccccc1 | 95.8%
35 | O=C(N=Nc1c(O)[nH]c2ccccc12)c1oc2ccccc2c1CN1CCN(c2ccccc2)CC1 | 49.8%
36 | COc1ccc(CCO)cc1 | 64.3%
37 | CCOC(=O)c1c(C)nc2c(c1N)CC(=O)N2Cc1cc(OC)c(OC)c(OC)c1 | 18.8%
38 | NS(=O)(=O)c1ccccc1NC(=O)Nc1nc2ccccc2s1 | 102%
39 | O=S(=O)(O)c1cnccn1 | 95.3%
40 | CNc1nc2ncc(-c3c(C)noc3C)cc2n1Cc1ccccc1 | 8.97% (active)
